# In the library only some 19% were active in any assay of this set; here they are far more common.
# Pf growth 48h: inhibits P. falciparum growth in the first generation, 48 h. P. falciparum luciferase growth in erythrocytes, 48 h. Potency, µM (top dose mostly 28.7 µM), usual class: inhibitors. 5.9% of 310,000 active. AID 504832
#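 Here the parasites carry a stable luciferase gene and grow inside erythrocytes in Albumax-based RPMI medium with compound for one erythrocytic cycle. Activity is scored as loss of luminescent signal.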
# Shiga inhibitor: blocks Shiga toxin action in Vero cells; Vero cells, Shiga toxin protein synthesis inhibition reporter; AID 2315; 9.2% of 290,000 active; inhibition, % at 38.7 µM; in the data active means inhibition mostly above about 28%, no sharp cut-off; inactive means mostly below about 43%
# SARS PLpro yeast: SARS-CoV PLP inhibition in yeast; S. cerevisiae expressing SARS-CoV PLpro, growth rescue; Potency, µM (titrated, usually from 32.9 µM), hits mostly activators; 0.19% of 330,000 active; AID 485353; calls by dose curve; further: nearly all actives have a fitted effect of over 55% in size
# CHX counter: counter-screen hit for Shiga toxin inhibitors, cycloheximide; cell reporter, cycloheximide protein synthesis inhibition counterscreen; AID 2314; max response, %; 12% of 300,000 active; in the data active means max response mostly above about 13%, no sharp cut-off; inactive means mostly below about 14%; further: read at 38.3 µM for the half of the compounds with a filed dose
# AMA1-RON2 inh: disrupts binding of P. falciparum AMA1 to RON2; AlphaScreen AMA1-biotinylated RON2 peptide binding; Potency, µM (series often up to 58.2 µM), usual class: inhibitors; 0.2% of 360,000 active; further: nearly all actives have a fitted effect of over 45% in size
#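 AMA1 (3D7) with his tag at 25 nM final met compounds first, then biotinylated RON2 peptide at 25 nM; detection used donor plus acceptor beads, 10 µg/mL apiece, read by AlphaScreen after 30 min at room temperature.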
# Pf growth 96h: P. falciparum growth inhibition at 96 hours | Potency, µM (doses to about 28.7 µM), usual class: inhibitors | 6.9% of 320,000 active | AID 504834 | P. falciparum luciferase reporter growth, 96 h
#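 Luminescence readout: decreased luciferase signal marks inhibited growth of reporter-expressing P. falciparum in infected red cells (2% hematocrit, 0.05% parasitemia final), exposed to compound two generations (96 h, 37 C, 5% CO2).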
# Numbers stand for hits; i = inactive; ? = inconclusive; nt = no result given. Unless noted, the call rests on the fitted dose curve; in most records, active means well fitted curve in the direction sought with a large enough effect; inconclusive means small, poorly fitted or top-dose-only effect, or another doubt; inactive means no such curve, though single readings can be large; an effect the other way counts as inactive or inconclusive.
SMILES,Pf growth 48h,Shiga inhibitor,SARS PLpro yeast,CHX counter,AMA1-RON2 inh,Pf growth 96h
Cc1ccc(NC(=O)COc2ccccc2C=O)cc1Cl,i,i,i,26,i,i
CCc1ccc(OCC(=O)NCc2ccco2)c(Br)c1,i,106,i,40,i,nt
Cc1ccccc1C(=O)Nc1c(C(=O)N(CCN(C)C)Cc2ccco2)oc2ccccc12,?,i,i,i,i,i
Cc1ccc(C)c(S(=O)(=O)Nc2nc(C)c(C(=O)Nc3ccccc3)s2)c1,?,i,i,i,i,0.66µM
COc1ccccc1C(=O)NCCC(=O)NCC(c1ccccc1)N(C)C (stereo not drawn),i,i,i,i,i,i
COc1ccc2cc(S(=O)(=O)NCc3cccnc3)ccc2c1,i,i,i,i,i,i
COc1ccc(OC)c(NC(=O)CSc2ncnc3c2cnn3-c2ccccc2Cl)c1,10µM,i,i,i,i,i
O=C(c1ccccc1)C1OC1C(=O)c1ccccc1 (stereo not drawn),nt,nt,nt,nt,i,nt
COCc1nc2ccccc2n1CCCOc1ccccc1,?,i,i,i,i,nt
O=C(NCc1ccccc1)C1CCCN1S(=O)(=O)c1cccc2cccnc12 (stereo not drawn),i,i,i,i,i,4.65µM
Cc1ccccc1-c1cc2nc(Oc3ccc4c(c3)OCO4)n(C)c(=O)c2s1,nt,nt,nt,nt,i,nt
O=c1cnnc(SCc2ccc([N+](=O)[O-])cc2)[nH]1,i,i,i,i,?,i
COc1ccc(CCNC(=O)c2cnccn2)cc1,nt,i,i,i,i,?
CC(=O)C1C(c2ccc(F)cc2)C2C(C)=NN=C2CC1(C)O (stereo not drawn),i,i,i,i,i,i
COc1ccc(CNC(=O)COC(=O)Cc2ccc(Cl)cc2Cl)cc1,i,i,?,i,i,i
COc1ccc(-c2csc(NC(=S)NC(=O)/C=C/c3ccco3)n2)cc1OC,i,i,i,i,i,i
Cn1c(C2CCCCC2)nc2ccccc21,i,i,i,16.2,i,?
CNc1c(NC(=O)c2ccc3c(c2)OCO3)c(=O)oc2ccccc12,i,i,i,i,i,i
COc1cc(NC2CCCCC2O)c2nc(-c3ccc(Cl)cc3)ccc2c1 (stereo not drawn),1.9µM,134,i,85,i,1.9µM
COc1ccccc1NC(=S)NC1CCC(CC2CCC(NC(=S)Nc3ccccc3OC)CC2)CC1 (stereo not drawn),12µM,i,i,i,i,8.3µM
Cc1cc([N+](=O)[O-])nn1CC(=O)N1c2ccccc2CC1C (stereo not drawn),i,i,i,i,i,i
CCN(CCCNC(=O)c1cc2c(-c3cccc(OC)c3)nn(C)c2s1)Cc1ccccc1,2.3µM,i,i,i,i,i
Cc1ccc(NC(=O)N2CCCN(Cc3ccc(F)cc3)C2)cc1C,13.1µM,i,i,i,i,?
CC1CC(C)(C)Nc2ccc(N=O)cc21 (stereo not drawn),?,78.6,i,50.7,i,i
O=C(Nc1ccc2c(c1)CCC2)C1CCCN(c2ncccn2)C1 (stereo not drawn),i,43,i,38,i,i
SMILES,Pf growth 48h,Shiga inhibitor,SARS PLpro yeast,CHX counter,AMA1-RON2 inh,Pf growth 96h
CC(OC(=O)c1ccc(S(=O)(=O)N2CCCCC2)cc1)C(=O)NC1CCCCC1C (stereo not drawn),i,i,i,i,i,i
CCN(CC)c1ccc(C(=O)N/N=C(\C)c2cccnc2)cc1,?,i,i,i,i,i
CCOc1cc(C(=O)N/N=C/c2cn(-c3ccccc3)nc2-c2cc3ccccc3o2)cc(OCC)c1OCC,nt,nt,nt,nt,i,nt
CCOc1ccc(OCCSc2ccc(S(=O)(=O)N3CCN(C)CC3)cn2)cc1,?,nt,i,nt,i,15µM
Cc1ccc(C2c3c(-c4ccccc4O)n[nH]c3C(=O)N2Cc2ccncc2)cc1 (stereo not drawn),?,i,i,i,i,?
Cn1nc(-c2ccccc2)cc1NC(=O)c1ccccc1,i,i,i,12,i,i
CCOC(=O)c1ccc(NC(=O)c2cnccn2)cc1,i,i,i,19.9,i,?
S=C(NCCc1ccccc1)N1CCN(Cc2ccccc2)CC1,i,i,i,31,?,i
O=C(Nc1ccccc1)Oc1ccccc1N1CCOCC1,i,i,i,i,i,i
Cc1cc(C)c2nc(NNC(=O)c3cc(=O)c4ccccc4o3)sc2c1,?,i,i,19,i,?
c1c[nH]c(CN2CCN(Cc3ncc[nH]3)CC2)n1,nt,nt,nt,nt,i,nt
C1CCCCCC(NCCN2CCNCC2)CCCCC1,?,i,i,i,i,?
CC(O)(c1ccc(F)c(F)c1)c1nc(-c2cccc(C#N)c2)cs1 (stereo not drawn),nt,nt,nt,nt,i,nt
COc1cccc2cc(C(=O)N3CCc4ccccc4C3)c(=O)oc12,nt,i,i,24,i,i
COc1ccccc1C/C(N)=N/OC(=O)c1ccco1,i,55.9,i,19.3,i,i
COCCn1nc2cc(C(=O)NCC34CC5CC(CC(C5)C3)C4)ccc2c1OC,?,i,i,i,i,i
CCc1nc2ccc(C(=O)NCc3ccccc3OC)cn2c1N(CC)CCN(C)C,nt,nt,nt,nt,i,nt
COc1ccccc1/C=C/C(=O)/C=C/c1ccccc1O,?,139,i,99,i,?
CCC(Sc1nc2n[nH]c(C)c2c(=N)n1-c1ccc(C)c(Cl)c1)C(=O)N1CCOCC1 (stereo not drawn),13µM,i,i,i,i,i
C=CCN1CCN(C(=O)c2oc3ccccc3c2C)CC1,i,i,i,20,i,?
CCOC(=O)c1c(CSC(=N)N)n(-c2ccc(C)cc2)c2cc(Br)c(OC(C)=O)cc12,7.4µM,i,i,i,i,3.3µM
NC(=O)c1ccsc1NC(=O)CN1CCN(S(=O)(=O)c2ccccc2C(F)(F)F)CC1,nt,nt,nt,nt,i,nt
Cc1cc(=O)n2nc(N3CCC(C(=O)NC(C)c4ccccc4)CC3)sc2n1 (stereo not drawn),i,i,i,i,i,nt
CC(=O)Nc1sc2c(c1-c1nc3ccccc3s1)CCN(C(C)C)C2,3.7µM,i,i,i,i,4.15µM
COC(=O)c1ccc(/C=N/n2c(C)nc3ccccc3c2=O)cc1,i,41.2,i,20.7,i,i
CC(CSc1nc2ccccc2s1)Cn1c(N2CCCC2)nc2c1c(=O)[nH]c(=O)n2C (stereo not drawn),12µM,i,i,i,i,10µM
COc1c(C)cc(C(=O)C2CCCN(C(=O)c3csc(C)n3)C2)cc1C (stereo not drawn),i,i,i,i,i,i
Brc1cccc(-c2nc3cccnc3nc2-c2cccc(Br)c2)c1,i,nt,i,i,i,?

# Bioassay records: PubChem, National Center for Advancing Translational Sciences (NCATS)
